According to article PMC7862700, “An all-to-all approach to the identification of sequence-specific readers for epigenetic DNA modifications on cytosine”:

How the values were obtained:
Experiment in all cases: DAPPL (digital affinity profiling via proximity ligation, sequencing); 10 mM Tris-HCl pH 7.5, 50 mM NaCl, 1 mM DTT, 4% glycerol, room temperature, 30 min; GST-TFs on glutathione beads, 16-mer random dsDNA library, 0.1% formaldehyde crosslink after washing; high values mean tight binding
Settings in all cases: protein: recombinant; tags: N-terminal GST; dsDNA, one strand shown
FLI1 = molecular target: T1, FLI1 (Homo sapiens, UniProt Q01543 1-452)
T1 sequence: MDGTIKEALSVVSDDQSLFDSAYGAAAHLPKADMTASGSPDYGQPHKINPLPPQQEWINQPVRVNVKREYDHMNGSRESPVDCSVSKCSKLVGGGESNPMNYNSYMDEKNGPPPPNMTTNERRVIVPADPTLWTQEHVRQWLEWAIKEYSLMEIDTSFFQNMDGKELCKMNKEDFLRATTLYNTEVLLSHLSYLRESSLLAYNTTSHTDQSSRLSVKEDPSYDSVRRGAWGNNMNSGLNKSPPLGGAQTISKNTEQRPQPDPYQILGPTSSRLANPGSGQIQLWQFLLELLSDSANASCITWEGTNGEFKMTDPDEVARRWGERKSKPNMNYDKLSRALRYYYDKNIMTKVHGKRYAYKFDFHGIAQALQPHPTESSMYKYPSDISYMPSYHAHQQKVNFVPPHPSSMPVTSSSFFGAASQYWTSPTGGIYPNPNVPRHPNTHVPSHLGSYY
Procedure, shortened: (§1)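 The binding signal reported is, for every hexamer, its read frequency for a factor over its read frequency for the tag-only sample. Reads came from pools of yeast-expressed, GST-fused human transcription factors on glutathione beads, barcoded with DNA and mixed with that sample, which were incubated with 200 nmole of a random double-stranded 16-mer DNA library in Tris/NaCl/DTT/glycerol buffer at room temperature for 30 min. After washing, the pools were crosslinked with 0.1% formaldehyde, proximity-ligated with BsaI/T4 ligase for 1 h at 37 °C, PCR-amplified and sequenced on an Illumina NextSeq500.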

ELK1 = molecular target: T2, ELK1 (Homo sapiens, UniProt P19419 1-428)
T2 sequence: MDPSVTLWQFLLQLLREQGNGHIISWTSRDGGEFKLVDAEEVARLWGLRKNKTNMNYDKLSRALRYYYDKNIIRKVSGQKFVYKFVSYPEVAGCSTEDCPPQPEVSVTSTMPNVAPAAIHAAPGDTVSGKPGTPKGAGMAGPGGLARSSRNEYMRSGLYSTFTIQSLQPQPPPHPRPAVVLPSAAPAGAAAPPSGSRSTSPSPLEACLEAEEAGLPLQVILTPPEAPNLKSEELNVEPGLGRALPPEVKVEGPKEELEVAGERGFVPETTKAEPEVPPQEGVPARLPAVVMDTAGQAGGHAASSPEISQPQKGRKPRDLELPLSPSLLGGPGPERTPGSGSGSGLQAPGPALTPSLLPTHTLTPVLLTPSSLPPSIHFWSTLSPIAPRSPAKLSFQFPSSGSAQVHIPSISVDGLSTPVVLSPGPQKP
Procedure, shortened: as §1

GABPA = molecular target: T3, GABPA (Homo sapiens, UniProt Q06546 1-454)
T3 sequence: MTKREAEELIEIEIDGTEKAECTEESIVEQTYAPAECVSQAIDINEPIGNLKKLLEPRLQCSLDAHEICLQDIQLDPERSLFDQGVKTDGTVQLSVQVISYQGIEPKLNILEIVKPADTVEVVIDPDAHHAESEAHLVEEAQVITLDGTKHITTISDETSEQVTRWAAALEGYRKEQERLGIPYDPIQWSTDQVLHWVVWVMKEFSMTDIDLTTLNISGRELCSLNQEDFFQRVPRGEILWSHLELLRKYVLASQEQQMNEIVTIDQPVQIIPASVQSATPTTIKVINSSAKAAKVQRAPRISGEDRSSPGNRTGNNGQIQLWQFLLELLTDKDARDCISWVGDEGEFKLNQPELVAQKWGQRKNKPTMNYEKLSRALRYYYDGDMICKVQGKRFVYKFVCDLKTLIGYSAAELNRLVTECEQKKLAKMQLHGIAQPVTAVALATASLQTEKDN
Procedure, shortened: as §1

ERG = molecular target: T4, ERG (Homo sapiens, UniProt P11308 1-479)
T4 sequence: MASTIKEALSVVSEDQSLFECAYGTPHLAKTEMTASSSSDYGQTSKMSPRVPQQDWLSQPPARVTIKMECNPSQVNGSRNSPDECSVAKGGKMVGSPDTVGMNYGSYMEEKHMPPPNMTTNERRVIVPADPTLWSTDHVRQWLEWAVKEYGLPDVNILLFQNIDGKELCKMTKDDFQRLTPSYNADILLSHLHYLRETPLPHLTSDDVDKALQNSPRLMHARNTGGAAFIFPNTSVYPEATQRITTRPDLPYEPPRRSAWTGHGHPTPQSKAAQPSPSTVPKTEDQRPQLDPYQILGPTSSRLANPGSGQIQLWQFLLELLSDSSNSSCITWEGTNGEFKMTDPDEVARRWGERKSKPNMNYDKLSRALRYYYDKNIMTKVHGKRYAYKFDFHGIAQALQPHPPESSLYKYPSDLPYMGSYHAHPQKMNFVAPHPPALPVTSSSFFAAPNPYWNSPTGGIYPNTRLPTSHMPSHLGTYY
Procedure, shortened: as §1

ELF1 = ELF1 (Homo sapiens, UniProt P32519 1-619)
Chain of ELF1 (P32519 whole entry): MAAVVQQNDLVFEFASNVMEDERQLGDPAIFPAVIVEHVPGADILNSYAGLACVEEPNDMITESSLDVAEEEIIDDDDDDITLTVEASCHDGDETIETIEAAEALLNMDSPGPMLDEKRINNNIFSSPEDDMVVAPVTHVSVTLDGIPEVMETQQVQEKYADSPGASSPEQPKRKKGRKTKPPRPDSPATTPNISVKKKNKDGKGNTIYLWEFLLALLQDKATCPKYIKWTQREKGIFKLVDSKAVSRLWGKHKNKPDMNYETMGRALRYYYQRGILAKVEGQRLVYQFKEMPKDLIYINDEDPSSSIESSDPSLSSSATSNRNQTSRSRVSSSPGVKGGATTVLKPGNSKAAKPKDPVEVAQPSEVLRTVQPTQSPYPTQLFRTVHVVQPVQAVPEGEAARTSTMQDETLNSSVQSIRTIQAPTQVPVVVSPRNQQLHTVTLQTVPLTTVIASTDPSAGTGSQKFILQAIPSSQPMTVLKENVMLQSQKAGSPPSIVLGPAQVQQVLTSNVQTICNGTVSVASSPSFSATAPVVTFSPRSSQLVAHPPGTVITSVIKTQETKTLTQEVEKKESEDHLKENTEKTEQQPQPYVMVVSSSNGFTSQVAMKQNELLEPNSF
Procedure, shortened: as §1

EHF = molecular target: T5, EHF (Homo sapiens, UniProt Q9NZC4 1-300)
T5 sequence: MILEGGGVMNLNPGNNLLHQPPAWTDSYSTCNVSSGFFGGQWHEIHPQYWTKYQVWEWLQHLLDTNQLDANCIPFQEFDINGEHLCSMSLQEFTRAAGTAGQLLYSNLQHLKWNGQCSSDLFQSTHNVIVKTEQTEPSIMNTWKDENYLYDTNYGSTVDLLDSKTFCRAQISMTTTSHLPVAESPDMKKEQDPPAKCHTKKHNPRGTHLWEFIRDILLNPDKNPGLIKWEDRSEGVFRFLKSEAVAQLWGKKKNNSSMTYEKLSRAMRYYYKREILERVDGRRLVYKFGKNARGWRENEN
Procedure, shortened: as §1

SPI1 = SPI1 (Homo sapiens, UniProt P17947 1-270)
Procedure, shortened: as §1

SPIB = SPIB (Homo sapiens, UniProt Q01892 1-262)
Chain of SPIB (Q01892 whole entry): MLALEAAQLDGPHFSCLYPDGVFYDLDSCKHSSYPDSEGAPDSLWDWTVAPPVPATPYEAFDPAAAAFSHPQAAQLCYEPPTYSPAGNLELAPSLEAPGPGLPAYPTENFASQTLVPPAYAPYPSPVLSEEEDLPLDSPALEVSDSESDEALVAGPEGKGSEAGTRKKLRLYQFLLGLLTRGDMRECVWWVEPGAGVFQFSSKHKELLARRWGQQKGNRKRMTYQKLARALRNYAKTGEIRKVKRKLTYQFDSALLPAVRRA
Procedure, shortened: as §1

ELK3 = molecular target: T6, ELK3 (Homo sapiens, UniProt P41970 1-407)
T6 sequence: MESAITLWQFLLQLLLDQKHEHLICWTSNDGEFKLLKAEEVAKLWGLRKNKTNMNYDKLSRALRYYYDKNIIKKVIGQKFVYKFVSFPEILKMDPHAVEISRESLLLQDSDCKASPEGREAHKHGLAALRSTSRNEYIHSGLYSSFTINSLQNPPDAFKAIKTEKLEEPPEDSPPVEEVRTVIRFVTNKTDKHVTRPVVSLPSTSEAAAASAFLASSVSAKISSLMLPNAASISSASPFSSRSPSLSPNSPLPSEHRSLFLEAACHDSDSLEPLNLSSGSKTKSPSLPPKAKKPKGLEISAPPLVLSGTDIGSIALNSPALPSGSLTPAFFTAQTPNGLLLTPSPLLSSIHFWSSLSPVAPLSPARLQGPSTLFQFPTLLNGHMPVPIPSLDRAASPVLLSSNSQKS
Procedure, shortened: as §1

Sequence | binding signal (FLI1) | binding signal (ELK1) | binding signal (GABPA) | binding signal (ERG) | binding signal (ELF1) | binding signal (EHF) | binding signal (SPI1) | binding signal (SPIB) | binding signal (ELK3)
TCACTG | 1.21 fold enrichment (6-mer frequency, TF over GST control) | 1.16 fold enrichment (6-mer frequency, TF over GST control) | 1.22 fold enrichment (6-mer frequency, TF over GST control) | 1.27 fold enrichment (6-mer frequency, TF over GST control) | 1.26 fold enrichment (6-mer frequency, TF over GST control) | 1.18 fold enrichment (6-mer frequency, TF over GST control) | 1.15 fold enrichment (6-mer frequency, TF over GST control) | 1.3 fold enrichment (6-mer frequency, TF over GST control) | 1.2 fold enrichment (6-mer frequency, TF over GST control)
TTTAGC | 1.04 fold enrichment (6-mer frequency, TF over GST control) | 1.05 fold enrichment (6-mer frequency, TF over GST control) | 1.2 fold enrichment (6-mer frequency, TF over GST control) | 1.16 fold enrichment (6-mer frequency, TF over GST control) | 1.19 fold enrichment (6-mer frequency, TF over GST control) | 1.12 fold enrichment (6-mer frequency, TF over GST control) | 1.05 fold enrichment (6-mer frequency, TF over GST control) | 1.14 fold enrichment (6-mer frequency, TF over GST control) | 1.09 fold enrichment (6-mer frequency, TF over GST control)
TTAAAC | 1.22 fold enrichment (6-mer frequency, TF over GST control) | 1.18 fold enrichment (6-mer frequency, TF over GST control) | 1.2 fold enrichment (6-mer frequency, TF over GST control) | 1.25 fold enrichment (6-mer frequency, TF over GST control) | 1.23 fold enrichment (6-mer frequency, TF over GST control) | 1.26 fold enrichment (6-mer frequency, TF over GST control) | 1.24 fold enrichment (6-mer frequency, TF over GST control) | 1.26 fold enrichment (6-mer frequency, TF over GST control) | 1.31 fold enrichment (6-mer frequency, TF over GST control)
GTTTAA | 1.19 fold enrichment (6-mer frequency, TF over GST control) | 1.19 fold enrichment (6-mer frequency, TF over GST control) | 1.13 fold enrichment (6-mer frequency, TF over GST control) | 1.13 fold enrichment (6-mer frequency, TF over GST control) | 1.13 fold enrichment (6-mer frequency, TF over GST control) | 1.17 fold enrichment (6-mer frequency, TF over GST control) | 1.16 fold enrichment (6-mer frequency, TF over GST control) | 1.27 fold enrichment (6-mer frequency, TF over GST control) | 1.26 fold enrichment (6-mer frequency, TF over GST control)
TTCGAA | 1.14 fold enrichment (6-mer frequency, TF over GST control) | 1.2 fold enrichment (6-mer frequency, TF over GST control) | 1.19 fold enrichment (6-mer frequency, TF over GST control) | 1.19 fold enrichment (6-mer frequency, TF over GST control) | 1.28 fold enrichment (6-mer frequency, TF over GST control) | 1.12 fold enrichment (6-mer frequency, TF over GST control) | 1.14 fold enrichment (6-mer frequency, TF over GST control) | 1.12 fold enrichment (6-mer frequency, TF over GST control) | 1.33 fold enrichment (6-mer frequency, TF over GST control)
ACTATC | 1.15 fold enrichment (6-mer frequency, TF over GST control) | 1.13 fold enrichment (6-mer frequency, TF over GST control) | 1.17 fold enrichment (6-mer frequency, TF over GST control) | 1.11 fold enrichment (6-mer frequency, TF over GST control) | 1.12 fold enrichment (6-mer frequency, TF over GST control) | 1.14 fold enrichment (6-mer frequency, TF over GST control) | 1.21 fold enrichment (6-mer frequency, TF over GST control) | 1.16 fold enrichment (6-mer frequency, TF over GST control) | 1.07 fold enrichment (6-mer frequency, TF over GST control)
GTTCTA | 1.16 fold enrichment (6-mer frequency, TF over GST control) | 1.28 fold enrichment (6-mer frequency, TF over GST control) | 1.22 fold enrichment (6-mer frequency, TF over GST control) | 1.24 fold enrichment (6-mer frequency, TF over GST control) | 1.31 fold enrichment (6-mer frequency, TF over GST control) | 1.12 fold enrichment (6-mer frequency, TF over GST control) | 1.12 fold enrichment (6-mer frequency, TF over GST control) | 1.32 fold enrichment (6-mer frequency, TF over GST control) | 1.23 fold enrichment (6-mer frequency, TF over GST control)
ACTACC | 1.61 fold enrichment (6-mer frequency, TF over GST control) | 1.72 fold enrichment (6-mer frequency, TF over GST control) | 1.67 fold enrichment (6-mer frequency, TF over GST control) | 1.63 fold enrichment (6-mer frequency, TF over GST control) | 1.71 fold enrichment (6-mer frequency, TF over GST control) | 1.51 fold enrichment (6-mer frequency, TF over GST control) | 1.69 fold enrichment (6-mer frequency, TF over GST control) | 1.69 fold enrichment (6-mer frequency, TF over GST control) | 1.63 fold enrichment (6-mer frequency, TF over GST control)
